# Several values for one entry are separate records, joined by “and”; a condition that tells them apart may be missing. Equal entries are not always repeated. In all, about 16,000 compounds went through this assay and about 5,700 (36%) were called active. About 24% were inconclusive and are not listed. The call rests on the fitted dose curve; in most records, active means well fitted curve in the direction sought with a large enough effect; inconclusive means small, poorly fitted or top-dose-only effect, or effect the other way; inactive means no such curve, though single readings can be large or run the other way. The list shows a part of the results. Numbered stars: 1 amine (or outer) side, 2 acyl side, 3 side chain; on linkers, the order of the positions; unused ones are H or OH. Bridge positions count the residues as written; N and C are the ends. Square brackets hold non-standard residues; d marks the D form. Peptide text beside a SMILES is read from it. I, II: the chains in the order shown. Actinocin(9to1) = Cc1c2oc3c(C)ccc(C(=O)[*:1])c3nc-2c(C(=O)[*:2])c(N)c1=O; aThr = C[C@H](O)[C@H](N)C(=O)O; NMeV = CN[C@H](C(=O)O)C(C)C; Sar = CNCC(=O)O
# Biological target: Cytochrome P450 1A2 (Homo sapiens) (UniProt P05177)
# Experiment: Cytochrome panel assay with activity outcomes
# Details: recombinant CYP, pro-luciferin dealkylation, luminescence, p450-cyp1a2; series mostly up to 57.1 µM
# On the % scale 0 is the no-effect control and ±100 the full control effect.
# Chain of Cytochrome P450 1A2 (Homo sapiens) (P05177 whole entry, looked up): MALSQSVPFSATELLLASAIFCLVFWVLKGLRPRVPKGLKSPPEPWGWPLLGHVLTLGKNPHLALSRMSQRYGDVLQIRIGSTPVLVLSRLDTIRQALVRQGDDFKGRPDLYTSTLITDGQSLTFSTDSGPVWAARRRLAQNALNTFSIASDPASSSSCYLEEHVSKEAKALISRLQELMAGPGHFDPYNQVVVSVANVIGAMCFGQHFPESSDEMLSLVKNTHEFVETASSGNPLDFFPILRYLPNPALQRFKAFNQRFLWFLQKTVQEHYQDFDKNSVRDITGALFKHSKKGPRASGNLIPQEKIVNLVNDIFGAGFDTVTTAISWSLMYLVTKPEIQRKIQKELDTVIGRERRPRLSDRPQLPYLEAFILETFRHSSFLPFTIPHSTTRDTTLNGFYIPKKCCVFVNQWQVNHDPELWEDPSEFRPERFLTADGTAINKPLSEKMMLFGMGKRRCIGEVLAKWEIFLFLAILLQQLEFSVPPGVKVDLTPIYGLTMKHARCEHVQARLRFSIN
SMILES,AC50,"activity, negative = inhibition"
O=C(CCN1CCN(c2ccccc2F)CC1)Nc1ccccc1F,inactive,–
O=S(=O)(NCc1cc(-c2ccc(Cl)cc2)no1)c1ccc(Cl)cc1,8.91 µM (active),–
Cc1c(NC(=O)C23CC4CC(CC(C)(C4)C2)C3)c(=O)n(-c2ccccc2)n1C,inactive,–
COC(=O)[C@H]1C[C@@H]1[C@H](NC(=O)c1ccccc1)c1ccccc1,15.8 µM (active),–
COC(=O)c1nn(-c2ccccc2)c(=O)cc1Oc1ccccc1,20 µM (active),–
CCn1c(SCC(=O)Nc2ccc3c(c2)OCCO3)nc2c(c1=O)SC(C)C2 (stereo not given),12.6 µM (active),–
Nc1nc(SCCc2ccccc2)c2[nH]cnc2n1,3.16 µM (active),–
COc1ccc(-c2csc(NC(=O)CCn3cnc4ccccc4c3=O)n2)cc1OC,inactive,–
Cc1nnc(NC(=O)c2oc3c(ccc4ccccc43)c2C)s1,0.2 µM (active),–
COCCNc1ncnc2ccc(-c3cccnc3)cc12,0.2 µM (active),–
CCOC(=O)C1=C(C)N=C2c3ccccc3C(=O)C2C1c1ccc(C)cc1 (stereo not given),3.16 µM (active),–
COC(=O)C/C=C\[C@@H](C)[C@@H](/C=N\O[C@@H](C)c1cn([C@H](CO)Cc2ccccc2)nn1)OC,–,-11.5% [at 11.4 µM] (inactive) and 12.6% [at 11.4 µM] (inactive)
CCOC(=O)Cc1cc(=O)n2[nH]c(C)c(-c3ccccc3)c2n1,12.6 µM (active),–
Oc1ccccc1-c1cc(-c2ccccc2)no1,1.26 µM (active),–
O=C(COc1ccc([N+](=O)[O-])cc1)Nc1ccc(C(=O)NCc2cccnc2)cc1,inactive,–
O=S(=O)(N/N=C/c1ccc2c(c1)OCCO2)c1ccc(Cl)cc1,11.2 µM (active),–
Cc1ccc(S(=O)(=O)NCC(=O)N(CC(=O)NCc2ccco2)Cc2cccs2)cc1,inactive,–
NNC(=O)CNc1cccc(Br)c1,0.501 µM (active),–
CCn1c(=O)cc(SCC(=O)N2CCN(C(=O)c3ccco3)CC2)c2ccccc21,inactive,–
COc1cc2nc(N3CCN(C(=O)[C@@H]4CCCO4)CC3)nc(N)c2cc1OC,inactive,–
COC(=O)N1CCC2(CC1)CCN(c1ccncc1)CC2,inactive,–
CCn1c(-c2ccccc2Cl)nn(CC(=O)Nc2ccc(OC)cc2)c1=S,inactive,–
O=C(O)CC(c1ccccc1)n1cnnn1 (stereo not given),inactive,–

SMILES,AC50,"activity, negative = inhibition"
Cc1ccc(-n2nc3c(c2NC(=O)c2cccs2)CSC3)cc1,1.58 µM (active),–
N#CCCn1c(=O)c(-c2ccc(F)cc2)nc2cnc(OCc3ccccc3)nc21,1.58 µM (active),–
"Cc1c2oc3c(C)ccc(C(=O)N[C@@H]4C(=O)N[C@@H](C(C)C)C(=O)N5CCC[C@@H]5C(=O)N(C)CC(=O)N(C)[C@@H](C(C)C)C(=O)O[C@H]4C)c3nc-2c(C(=O)N[C@@H]2C(=O)N[C@@H](C(C)C)C(=O)N3CCC[C@@H]3C(=O)N(C)CC(=O)N(C)[C@@H](C(C)C)C(=O)O[C@H]2C)c(N)c1=O (I: [aThr]V[dP][Sar][NMeV] / II: [aThr]V[dP][Sar][NMeV]; ester I:1-I:C, II:1-II:C; linker I:N-II:N via Actinocin(9to1))",inactive,–
COc1ccc(Oc2ncc3nc(C)c(=O)n(C)c3n2)cc1,12.6 µM (active),–
c1ccc(-c2c3ccccc3nc3[nH]c4ccccc4c23)cc1,0.501 µM (active),–
O=C(O)[C@H](Cc1ccc(O)c([N+](=O)[O-])c1)N1C(=O)c2ccccc2C1=O,–,-17.9% [at 2.29 µM] (inactive)
COc1ccccc1CN1CCCC2(CCN(C(=O)c3c(C)noc3C)CC2)C1,inactive,–
Cn1cccc1C(=O)N1CCC2(CCCN(c3ccc(-c4ccccc4)cc3)C2)CC1,15.8 µM (active),–
O=P(O)(O)O[C@@H]1O[C@H](CO)[C@@H](O)[C@H](O)[C@@H]1O,–,-16.5% [at 11.4 µM] (inactive)
CCN(CC)CCn1c(=S)[nH]c2cc3c(cc2c1=O)OCO3,15.8 µM (active),–
CCOC(=O)c1ccc(NC(=O)C(=O)NCC2CCCO2)cc1 (stereo not given),inactive,–
CC(=O)OC[C@@H]1O[C@@H](O/N=C2/C[C@@H](O)[C@@H](O)[C@@H]3[C@@H]4C(=O)N([C@@H](C)c5ccccc5)C(=O)[C@H]4CC[C@@H]23)[C@H](OC(C)=O)[C@H](OC(C)=O)[C@@H]1OC(C)=O,–,4.64% [at 11.4 µM] (inactive)
COc1cc(OC)cc(C(=O)NC(=S)NCCc2ccccc2)c1,1.26 µM (active),–
Cc1nc2ncnn2c(C)c1CCC(=O)NCc1ccco1,inactive,–
COCC(=O)N1CCC2(CC1)CCN(c1cccc(-c3ccccc3)c1)CC2,5.01 µM (active),–
CN=c1nc(-c2ccccc2)n(-c2ccccc2)s1,5.01 µM (active),–
COc1cccc(CNc2ccc3nc(-c4ccc(N)cc4)c(OC)n3n2)c1,39.8 µM (active),–
COc1ccccc1-c1nccc(-n2ccnc2)n1,0.158 µM (active),–
CCOC(=O)c1ccccc1Oc1c(F)c(F)nc(NCCO)c1F,8.91 µM (active),–
CN(C)c1ccc(-c2cc(Nc3ccc(F)cc3)ncn2)cc1,0.398 µM (active),–
NCS(=O)(=O)O,–,-5.62% [at 2.29 µM] (inactive)
O=C(Nc1cc(C(F)(F)F)ccc1N1CCCCC1)c1ccc(Br)o1,0.282 µM (active),–
COc1ccc(C(=O)O/N=C/c2ccc(S(=O)c3ccc(Cl)cc3)nc2)cc1 (stereo not given),inactive,–

SMILES,AC50,"activity, negative = inhibition"
COc1ncc2ncc(=O)n(C[C@H]3CCCO3)c2n1,15.8 µM (active),–
FC(F)(F)c1ccccc1-n1ccnc1,0.251 µM (active),–
O=C(Nc1ccccc1Cl)c1ccn[nH]1,0.794 µM (active),–
COCCn1c(=O)c(-c2cc(F)cc(F)c2)nc2cnc(Oc3ccccc3)nc21,5.01 µM (active),–
O=C(/C=C\c1ccc2c(c1)OCO2)c1ccc(F)cc1,–,-4.56% [at 11.4 µM] (inactive)
O=C(O)C1C2C=CC3(CN(Cc4ccccn4)C(=O)C13)O2 (stereo not given),inactive,–
CCc1cccc(CC)c1NC(=O)CN(CC(=O)O)CC(=O)O,inactive,–
CC(C)CC1CC(=O)OC1(C)C(=O)CSc1nc2ccccc2s1 (stereo not given),7.08 µM (active),–
Cc1ccc(-c2ccc(CCC(=O)O)n2CC2CCCO2)cc1 (stereo not given),inactive,–
N[C@@H](Cc1ccc(O)c(O)c1)C(=O)O,inactive,–
N#CCCn1nnc2ccccc21,inactive,–
C[C@@H](Cc1ccccc1)Nc1ncnc2c1ncn2[C@@H]1O[C@@H](CO)[C@H](O)[C@@H]1O,inactive,–
Cc1ccc(CS(=O)(=O)CCC(=O)NCCCOC(C)C)cc1,inactive,–
COC(=O)c1cc(NC(=O)N2c3ccccc3Sc3ccccc32)cc(C(=O)OC)c1,3.16 µM (active),–
CCc1cc2c(nc1CC)CCN(CC/C(C)=N/OC[C@@H](C)[C@H](OCc1ccccc1)C(C)C)C2,–,-7.21% [at 11.4 µM] (inactive)
CCOC(=O)C(NC(C)=O)C(=O)O (stereo not given),inactive,–
O=C(c1ccco1)N1CCC[C@@]2(CCN(Cc3ccccc3)C2)C1,inactive,–
O=C(c1cnccn1)N1CCC2(CCCN(c3ccccn3)C2)CC1,inactive,–
Fc1ccc(COc2ccc(Br)cc2CNCc2ccncc2)cc1,0.316 µM (active),–
O=C(NN1C(=O)c2ccccc2C1=O)C1CCCCC1,inactive,–
CCOc1ccc(NC(=S)N(Cc2ccc(Cl)cc2)Cc2ccco2)cc1,3.55 µM (active),–
N#CCCn1cc(/C=N/O)c(-c2ccc(Cl)cc2)n1,0.891 µM (active),–
CCOc1ccc(CNC(=O)C2CCC(=O)N2C2CCCC2)cc1OC (stereo not given),inactive,–

SMILES,AC50,"activity, negative = inhibition"
CS(=O)(=O)Nc1cccc(-c2cncnc2NCc2cccs2)c1,15.8 µM (active),–
CCN(CC)CCNC(=O)c1cc(S(C)(=O)=O)ccc1OC,inactive,–
O=C(Nc1ccc([N+](=O)[O-])cc1Cl)c1cc(Cl)ccc1O,1.26 µM (active),–
COC(=O)C(NC(=O)c1ccc(F)cc1)(Nc1ncc(S(=O)(=O)c2ccc([N+](=O)[O-])cc2)s1)C(F)(F)F (stereo not given),inactive,–
COc1ccccc1CNc1ccnc(-c2ccc3c(c2)OCO3)n1,0.631 µM (active),–
O=C(Cn1cnc2ccccc21)NC(c1ccccc1)c1ccccc1,inactive,–
CCOC(=O)c1[nH]c2cc(OC)c(OC)cc2c1NC(=O)c1ccc2c(c1)OCO2,2.24 µM (active),–
CCOc1ccc(-n2c(N)c(C(=O)NCc3cccnc3)sc2=S)cc1,inactive,–
COC(=O)[C@@H]1O[C@@H](c2c(OC)c(OC)c(C)c(OC)c2OC)[C@H](C)[C@@H](O)[C@@H]1C,–,-4.49% [at 11.4 µM] (inactive)
Cc1ccc(C(=O)N/N=C/c2nc3ccccc3n2C)cc1,7.08 µM (active),–
O=c1cnc2cnc(Oc3ccccc3)nc2n1Cc1ccc(F)cc1,15.8 µM (active),–
Cc1noc(C)c1-c1nc(Nc2ccccc2)c2ccccc2n1,0.251 µM (active),–
Cc1nc2c(c(-c3ccccc3)c1C#N)C(=O)c1ccccc1-2,0.2 µM (active),–
O=c1c2c(n3cnnc3n1-c1ccccc1)-c1ccccc1CC21CCCCC1,inactive,–
c1ccc(Nc2ncnc3ccc(-c4ccc5c(c4)OCO5)cc23)cc1,0.251 µM (active),–
CC1=NN(c2ccccc2)C(=O)[C@@H]1N=Nc1ccc(S(N)(=O)=O)cc1,1.26 µM (active),–
CCOc1ccc(N2C(=O)/C(=C/c3cccs3)N(CC(=O)OC)C2=S)cc1,inactive,–
CCC(=O)Nc1cccc(NC(=O)c2cccc([N+](=O)[O-])c2)c1,7.08 µM (active),–
CCOC(=O)N1CCN(S(=O)(=O)c2ccc3[nH]cc(C(=O)O)c(=O)c3c2)CC1,inactive,–
CNC[C@H](O)[C@H](O)[C@H](O)[C@H](O)CO,inactive,–
O=C(Nc1ccccc1)N1CCCC(c2nc(-c3ccc(F)cc3)no2)C1 (stereo not given),25.1 µM (active),–
